High-throughput results as filed in PubChem BioAssay.
JMJD2A Tudor = JMJD2A Tudor domain (human) inhibition. O75164. 4.4% of 390,000 active. Potency, µM (doses to about 114 µM), inactives show top-dose activity change, negative = inhibition, hits mostly inhibitors. AlphaScreen JMJD2A-Tudor / H3K4me3 peptide binding; also: % is scaled to controls: 0 for no effect and ±100 for the full control effect; nearly all actives have a fitted effect of over 50% in size
TDP1 inh = TDP1 (human) enzyme inhibition; Q9NUW8; recombinant TDP1, AlphaScreen DNA substrate cleavage; Potency, µM (series often up to 130 µM), for inactives: at the highest dose activity change, negative = inhibition, actives largely listed as inhibitors; 0.28% of 350,000 active; also: % is scaled to controls: 0 for no effect and ±100 for the full control effect; nearly all actives have a fitted effect of over 40% in size
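Steps: enzyme plus compound, 15 min RT; add biotin/phosphotyrosine-FITC oligonucleotide (15 nM final), react 5 min; add donor/acceptor beads (10 ug/ml final), 10 min; read AlphaScreen. Tdp1 at 1 nM final.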
Sfp PPTase inh = Sfp phosphopantetheinyl transferase inhibition; Q9F4F7; Biochemical Sfp PPTase activity, qHTS; Potency, µM, without a hit: largest response in the series, negative = inhibition, hits mostly inhibitors; 3.5% of 310,000 active; AID 1490;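 also: the enzyme is Sfp with the accession as filed and its product quenches rhodamine fluorescence; 0% = enzyme reaction without inhibitor and -100% = no enzyme wells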
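Step 1, compound plus 15 nM Sfp-PPTase, 15 min, room temperature. Step 2, add rhodamine-CoA (5 uM) and BHQ-2-YbbR (12.5 uM). Step 3, read 525/598 nm fluorescence at 0 and 30 min.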
BAZ2B inh = blocks human BAZ2B; Q9UIF8; Potency, µM (series often up to 114 µM), for the others: at the top dose activity change, negative = inhibition, most hits filed as inhibitors; 4.4% of 360,000 active; AlphaScreen BAZ2B-H3K14Ac peptide displacement; also: % is scaled to controls: 0 for no effect and ±100 for the full control effect; nearly all actives have a fitted effect of over 60% in size
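Compounds, titrated to a top concentration of 110 uM, were incubated 30 min at room temperature with preformed BAZ2B/acetyl-K14 H3 peptide complex (50 nM each). Proximity signal was measured by AlphaScreen after 20 min with beads.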
HP1b chromo inh = HP1-beta chromodomain-methylated histone interaction inhibition; P83916; AlphaScreen HP1-beta / biotin-H3K9me3 peptide binding; Potency, µM (top dose mostly 114 µM), for the others: at the top dose activity change, negative = inhibition, actives largely listed as inhibitors; 0.56% of 390,000 active; also: nearly all actives have a fitted effect of over 70% in size
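Compound inhibition of the preformed complex between 50 nM HP1-beta and 50 nM biotinylated H3K9me3 peptide was read by AlphaScreen. Buffer was PBS pH 7.4 with 0.01% Tween-20. Incubations ran 30 min at room temperature, with 10 ug/mL donor/acceptor beads.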
G9a inh = inhibitors of human histone lysine methyltransferase G9a. Q96KQ7. G9a H3K9 monomethylation, AlphaScreen, 2 h. Potency, µM (top dose mostly 102 µM), without a hit: at the top dose activity, negative = inhibition, actives largely listed as inhibitors. 8.8% of 350,000 active. AID 504332; also: % is scaled to controls: 0 for no effect and ±100 for the full control effect; nearly all actives have a fitted effect of over 75% in size
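Signal arises when biotinylated H3K9 peptide, once monomethylated, bridges streptavidin donor and antibody-captured acceptor beads. Enzyme at 20 nM was preincubated 15 min with test compounds; peptide 500 nM and SAM 20 uM then reacted for 2 h.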
Active calls of the source: *; ? = inconclusive; / = no result shown; [ ] = another dose, or the depositor's remark. A selection: hits, their analogues and other compounds. The true share with any hit is near 12%. Calls follow the shape of the dose curve; as a rule, active = well fitted curve in the direction sought with a large enough effect; inconclusive = small, poorly fitted or top-dose-only effect, or another doubt; inactive = no such curve, though single readings can be large; an effect the other way counts as inactive or inconclusive. Potency is read from the fitted curve at half-maximal effect.

SMILES	JMJD2A Tudor	TDP1 inh	Sfp PPTase inh	BAZ2B inh	HP1b chromo inh	G9a inh
C[n+]1cc[nH]c1SCC(=O)c1ccccc1	-30%	2%	-25%	-31%	0%	50µM*
O=C1CS/C(=N\N=C\c2ccco2)N1c1ccccc1	?	-3%	-6%	50µM*	2%	?
O=C(Nc1ccc(C2SCCS2)cc1)c1ccccc1	-3%	/	-11%	4%	20%	/
CCC1(OC(=O)CN(C)C)C(=O)OCc2c1cc1n(c2=O)Cc2cc3c(N)cccc3nc2-1 (configuration not stated)	16µM*	/	/	/	-10%	/
O=C1COc2cc(S(=O)(=O)NCc3ccco3)c(Cl)cc2N1	-21%	56µM*	/	50µM*	24%[57 µM]	?
S=C(NCCCc1cnc[nH]1)NCCCN(CCc1ccc(Cl)cc1)c1ccc(Br)cn1	45µM*	/	/	/	?	/
CCc1cccc(C)c1NC(=S)NCCc1c(C)[nH]c2ccc(C)cc12	45µM*	11%	14%	25µM*	?	45µM*
CC(C)CC1N=C2c3ccccc3N=C(SCC(=O)NCCc3ccc(Cl)cc3)N2C1=O (configuration not stated)	1%	1%	/	-2%	29%	-3%[12.7 µM]
CCNc1nc(NCC)nc(N/N=C/c2ccc(N(C)C)cc2)n1	?	5%	25%	45µM*	-21%	50µM*
O=C(CSc1ccsc1[N+](=O)[O-])N1CCN(c2ccc(Cl)cc2)CC1	?	/	-4%	?	-16%	50µM*
CCCS(=O)(=O)C/C(N)=N/OC(=O)c1ccccc1Cl	-9%	/	-18%	-32%	10%	40µM*
COc1cc2c(cc1OC)C(C(=O)Nc1cccc(C)n1)C(c1cccnc1)N(C)C2=O (configuration not stated)	-9%	-2%	11%	10%	37%	43%[12.7 µM]
O=C1C=C(N2CCOCC2)c2ccccc2C1=O	-15%	/	8%	-38%	-2%	?
COc1ccc(-c2n[nH]c(=S)n2-c2ccccc2C)cc1OC	11µM*	3%	-20%	-20%	33%	7.9µM*
C/C1=C\[C@@H](O)C(C(C)C)C(OC(=O)c2ccc(O)cc2)C/C(C)=C/CC1 (some centres not stated)	/	8%	8%	/	/	/
CC(C)(C)OC(=O)N[C@@H](Cc1ccccc1)c1nnc(S(=O)(=O)Cc2ccccc2)o1	/	4%	8.9µM*	-28%	/	11µM*
O=C(N=Nc1c(O)[nH]c2ccc([N+](=O)[O-])cc12)c1ccccc1Cl	?	-6%	?	56µM*	10%	?
COc1cc(NC(=O)CSc2nc3[nH]c(=O)cc(O)c3s2)cc(OC)c1OC	-6%	1%	/	-5%	70%	0%[12.7 µM]
O=C(/C=C/c1ccccc1)c1ccc(NC2=NCCCS2)cc1	?	3%	-13%	?	-30%	?
COc1ccc(C(=O)CN2CCN(c3ccc(F)cc3)CC2)cc1OC	-24%	-4%	7%	-7%	31%	40µM*
CSc1ncc(-c2ccc(Cl)cc2)[nH]1	-21%	/	-16%	?	2%	40µM*
CNc1oc(Cc2ccccc2)nc1S(=O)(=O)c1ccccc1	3.2µM*	9%	50µM*	4%	?	?
COc1ccc(N2CCN(C3CCCN(Cc4ccc(F)c(F)c4)C3)CC2)cc1 (configuration not stated)	?	/	9%	?	-20%	45µM*
C[C@H](O)CON1C(=O)c2ccccc2C1=O	/	7%	8%	/	/	/
Cc1ccc2cccnc2c1	/	12%	/	/	/	/
SMILES	JMJD2A Tudor	TDP1 inh	Sfp PPTase inh	BAZ2B inh	HP1b chromo inh	G9a inh
CC(=O)c1cc2c(cc1O)OC(C)(C)C=C2	/	22µM*	-3%	/	/	?
COC(=O)c1cc(F)c(S(=O)(=O)N2CCN(S(=O)(=O)c3ccc4c(c3)OCCO4)CC2)cc1F	-7%	0%	/	/	/	/
COc1ccccc1C(=O)NCCC(=O)N(C)CC(=O)Nc1ccc(Cl)cc1	7%	-2%	/	-1%	26%	6%[0.501 µM]
CCOC(=O)C(C)n1cnc2c(nnn2-c2ccccc2)c1=O (configuration not stated)	2%	/	10%	-22%	41%	15%
COc1ccc(-n2c(SCC(=O)Nc3ncc(Cl)cc3Cl)nc3ccccc32)cc1	/	-11%	?	-29%	/	45µM*
Cc1ccc(S(=O)(=O)/N=C(/Nc2nc(C)cs2)c2ccccc2)cc1	-28%	0%	/	/	17%	/
COc1ccc(CNC2CCCC2)c(OC)c1OC	-4%	9%	0%	13%	17%	20%[12.7 µM]
O=C1C(=C(O)c2ccccc2)C(=O)c2ccccc21	89µM*	5%	-15%	-5%	-1%	?
CC(=O)Nc1cccc(C(=O)NC(C)c2ccc(-n3ccnc3)cc2)c1 (configuration not stated)	-14%	2%	7%	?	11%	45µM*
CC(=O)c1ccc(NS(=O)(=O)c2cccc(S(=O)(=O)c3ccc(Cl)cc3)c2)cc1	-26%	1%[12.3 µM]	/	-22%	11%	-1%[59 µM]
C=CCNC(=S)Nc1cccc2[nH]ncc12	-8%	6%	11%	-20%	27%	-3%
O=C(NNc1ccc(O)cc1)c1ccc(Br)cc1	?	6%	13µM*	?	?	1.6µM*
O=C(CSc1nnc(-c2ccccc2)o1)NC1CC1	-10%	0%	/	-2%	8%	-5%[0.501 µM]
COc1ccccc1Nc1c2c(nc3ccc(N)cc13)CCCC2	40µM*	10%	1%	35µM*	-25%	40µM*
Cc1nc(Nc2ccccc2)sc1-c1ccccc1	-29%	3%	?	?	1%	?
COc1cc(F)c(S(=O)(=O)N2CCCN(S(=O)(=O)c3ccc(NC(C)=O)cc3)CC2)c(F)c1	-27%	0%	/	/	/	/
CCCn1c(=O)c(C(=O)NNS(=O)(=O)c2ccc(NC(=O)OC)cc2)c(O)c2ccccc21	-26%	12%	19%	0%	-4%	6%[59 µM]
CC(=O)c1ccc(NC(=S)N2C(C)CCCC2C)cc1 (configuration not stated)	/	3%	45µM*	11%	/	50µM*
O=C(C=P(c1ccccc1)(c1ccccc1)c1ccccc1)c1ccccc1-c1ccccc1C(=O)C=P(c1ccccc1)(c1ccccc1)c1ccccc1	45µM*	/	/	/	?	/
O=C(O)c1cccc(NC(=O)c2cn(-c3ccccc3)nc2-c2cc3ccccc3o2)c1	-28%	0%	1%	50µM*	-2%	5%[59 µM]
